Screening results deposited in PubChem by National Center for Advancing Translational Sciences (NCATS).
The list is not random: actives were taken first. Their share in the collection is about 3.1%.
TRb-SRC2 inh: disrupts binding of human TR beta to SRC2 | P10828 | TRbeta-SRC2 peptide binding, fluorescence polarization; receptor liganded with 1 µM T3 | 0.065% of 280,000 active | Potency, µM (titrated, usually from 106 µM), actives largely listed as inhibitors; further: nearly all actives have a fitted effect of over 50% in size
Target sequence (P10828 whole entry, looked up): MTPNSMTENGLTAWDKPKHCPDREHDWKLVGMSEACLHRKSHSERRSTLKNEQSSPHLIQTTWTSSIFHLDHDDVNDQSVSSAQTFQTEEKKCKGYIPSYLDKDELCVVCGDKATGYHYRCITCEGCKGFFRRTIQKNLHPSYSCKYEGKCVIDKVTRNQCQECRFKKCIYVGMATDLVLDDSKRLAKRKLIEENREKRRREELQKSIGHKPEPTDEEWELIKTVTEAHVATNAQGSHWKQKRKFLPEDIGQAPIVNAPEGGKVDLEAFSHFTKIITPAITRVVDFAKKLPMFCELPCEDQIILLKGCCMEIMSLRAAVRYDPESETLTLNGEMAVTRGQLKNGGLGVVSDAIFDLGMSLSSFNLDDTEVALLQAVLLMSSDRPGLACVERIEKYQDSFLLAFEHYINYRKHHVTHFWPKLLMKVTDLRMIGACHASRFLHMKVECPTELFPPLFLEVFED
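Fluorescence polarization of 20 nM Texas Red SRC2 peptide (20-aa NR interaction domain) bound to 0.6 uM human TRb ligand-binding domain, with 1 uM T3, after 5 hr at ambient temperature; inhibition seen as decreased polarization.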
Tau FP inhib: tau fibrillization inhibition (FP). P10636. Potency, µM (highest dose often 57.7 µM), most hits filed as inhibitors. AID 1468. K18 P301L tau heparin fibrillization, Alexa594 FP, 6 h. 0.39% of 280,000 active; further: nearly all actives have a fitted effect of over 55% in size
Target sequence (P10636 561-689 P618L limits assumed): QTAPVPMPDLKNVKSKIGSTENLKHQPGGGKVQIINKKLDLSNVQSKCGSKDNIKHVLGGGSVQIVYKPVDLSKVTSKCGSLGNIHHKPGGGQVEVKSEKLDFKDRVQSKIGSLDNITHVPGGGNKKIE
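Steps: dispense K18 P301L tau (15 uM plus 0.24 uM Alexa 594 tracer, final) in pH 7 sodium acetate; add compound; add heparin (20 uM final); incubate 6 hr, 37 C; add ThT (30 uM final); after 1 hr ambient, read FP.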
Tau fluor counter: counter-screen for tau fibril formation inhibitors; tau K18 P301L Alexa594 fluorescence, heparin fibrillization; Potency, µM (titrated, usually from 57.7 µM); 0.93% of 280,000 active; AID 1463; further: nearly all actives have a fitted effect of over 55% in size
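Human K18 P301L tau (15 uM unlabeled plus 0.24 uM Alexa 594-labeled, final) in 100 mM sodium acetate pH 7 was mixed with compound and 20 uM heparin and incubated 6 hr at 37 C.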
Tau ThT inhib: blocks human tau fibril formation measured by thioflavin T | P10636 | recombinant tau K18 P301L (four-repeat tau fragment), heparin-induced fibrillization, ThT fluorescence | Potency, µM (doses to about 57.4 µM), actives largely listed as inhibitors | 2.1% of 270,000 active | AID 1460; further: nearly all actives have a fitted effect of over 55% in size
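In this qHTS, human K18 P301L tau is incubated with compound and heparin for 6 hr at 37 C, and Thioflavin T fluorescence then reports fibril load.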
TexasRed fluor: counter-screen for TRb-SRC2 inhibitors: fluorescence interference; TRb/SRC2 Texas Red total fluorescence interference; Potency, µM (doses to about 106 µM); 0.29% of 280,000 active; AID 1479; active means well fitted curve in either direction with a large enough effect; inconclusive means small, poorly fitted or top-dose-only effect
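Human TRβ ligand-binding domain (0.6 uM) and Texas Red SRC2 peptide (20 nM) in Tris buffer with 1 uM T3 and 5% DMSO were incubated with pinned compound for 5 hr at ambient temperature. Total fluorescence was computed as S + 2P (555/632 nm).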
RGS12 GoLoco inh: inhibitors of human Gai1-RGS12 GoLoco interaction (red fluorophore). AID 880. 0.44% of 230,000 active. Gai1:RGS12 GoLoco peptide FP, rhodamine, 10 min. P63096. Potency, µM (top dose mostly 61.6 µM), actives largely listed as inhibitors; active means well fitted inhibition curve with a large enough effect, not every such curve was filed as active; inactive means no such curve, though single readings can be large or run the other way; further: nearly all actives have a fitted effect of over 30% in size
Each line names hits and unclear results; the compound was inactive in the other large screens; ! = not active in a repeat; [ ] = dose if it differs, or a comment. Unless noted, the call rests on the fitted dose curve; in most records, active means well fitted curve in the direction sought with a large enough effect; inconclusive means small, poorly fitted or top-dose-only effect, or another doubt; inactive means no such curve, though single readings can be large; an effect the other way counts as inactive or inconclusive.

N#Cc1sc2nc(N3CCCCC3)c3c(c2c1N)CCCC3	Tau fluor counter 15.8µM[quencher], Tau ThT inhib inconclusive
O=C(/C=C/NNC(=O)c1ccc(Br)cc1)c1ccccc1	Tau fluor counter inconclusive, Tau ThT inhib 25.1µM
CC(C)=CCCC1(C)C=Cc2c(c(C)cc3c2[nH]c2ccccc23)O1 (stereo not drawn)	Tau fluor counter 8.9µM[quencher], Tau ThT inhib inconclusive
COCCSc1ccccc1C(=O)Nc1nncs1	none
CC(=O)Nc1ccc(Nc2ncnc3ccccc23)cc1	none (no result: Tau ThT inhib)
Fc1ccc(-c2csc(NC3=NCCC3)n2)cc1	none
CCCCC(CCC(=O)O)(C(=O)OCC)c1csc(Nc2ccc(C)cc2)n1 (stereo not drawn)	none
COc1ccc(/C=C/c2nc3ccccc3c(=O)n2-c2cccc(C(F)(F)F)c2)cc1	none (no result: RGS12 GoLoco inh)
COc1ccccc1N1CCN(C(=O)CCNS(=O)(=O)c2ccc(Br)s2)CC1	none
COc1cccc(Nc2ccc3cc(S(=O)(=O)N4CCC(C)CC4)ccc3n2)c1	Tau FP inhib inconclusive, Tau fluor counter 5.01µM[quencher] (no result: RGS12 GoLoco inh)
CCN1/C(=N\N)c2cccc3cccc1c23	Tau fluor counter inconclusive, Tau ThT inhib 7.9µM
Cc1cccc(N=C2NC(=O)/C(=C/C=C/c3ccco3)S2)c1	Tau ThT inhib 5.01µM
Cn1cc(CN(Cc2ccccc2)C[C@@H]2CCC(=O)N2)c(-c2ccccc2F)n1	none
Oc1c(CN2CCc3ccccc3C2)cc(Cl)c2cccnc12	Tau ThT inhib inconclusive
CC(C)(Oc1ccc(Br)cc1)C(=O)Nc1cc(-c2nc3ccccc3[nH]2)ccc1Cl	Tau FP inhib 15.8µM, Tau fluor counter inconclusive (no result: RGS12 GoLoco inh)
CCOc1cc(-c2nc(-c3ccccc3)c(-c3cc([N+](=O)[O-])ccc3C)[nH]2)ccc1O	Tau fluor counter 11µM[quencher], Tau ThT inhib inconclusive
O=C1c2c([N+](=O)[O-])cc([N+](=O)[O-])cc2S(=O)N1Cc1ccccc1 (stereo not drawn)	Tau FP inhib inconclusive, Tau ThT inhib 32µM
Cc1cc(C2=CC(C)(c3cc(C)oc3C)Nc3nc(C(F)(F)F)nn32)c(C)o1 (stereo not drawn)	Tau FP inhib inconclusive, Tau ThT inhib 28µM
Nn1cnnc1N/N=C\c1ccc(-c2ccccc2[N+](=O)[O-])o1	Tau FP inhib inconclusive, Tau fluor counter inconclusive, Tau ThT inhib 7.9µM, TexasRed fluor inconclusive
O=C(Nc1nc(-c2ccccn2)cs1)c1cc(Cl)ccc1[N+](=O)[O-]	Tau ThT inhib inconclusive
CCOC(=O)C1CCN(C(=O)C(C)Oc2ccc(Br)cc2)CC1 (stereo not drawn)	none
COn1c(C)c(C)c2c3nonc3ccc21	TRb-SRC2 inh inconclusive, Tau FP inhib inconclusive, Tau fluor counter inconclusive, Tau ThT inhib 14µM
CCOC(=O)CN1C(=O)S/C(=C/c2ccc(OC)c([N+](=O)[O-])c2)C1=O	none
O=C(CCc1ccc(S(=O)(=O)N2CCOCC2)cc1)N/N=C/c1ccc(O)c(O)c1O	Tau FP inhib inconclusive, Tau ThT inhib 25µM
CC(=O)Nc1ccccc1	none
COC(=O)c1cc(N=Nc2sc(N)nc2C)cc(C(=O)OC)c1	Tau fluor counter inconclusive, Tau ThT inhib 15.8µM
CC(/C=C/c1ccco1)=N\NC(=O)CNc1ccc2ccccc2c1	Tau fluor counter inconclusive, Tau ThT inhib 7.94µM
COc1ccc(/C=N\Nc2ccc([N+](=O)[O-])cc2)c(C(=O)O)c1OC	Tau ThT inhib 13µM
Cc1csc(NC(=O)Cc2ccccc2[N+](=O)[O-])n1	none
CCC(CO)Nc1ccc(-c2nn(C)c(=O)c3ccccc23)cc1[N+](=O)[O-] (stereo not drawn)	Tau ThT inhib 25µM
COc1ccc2sc(C)nc2c1NC(C)=O	none
O=C(N/N=C/c1ccc(-c2ccccc2[N+](=O)[O-])o1)c1cncc(Br)c1	Tau FP inhib inconclusive, Tau fluor counter inconclusive, Tau ThT inhib 7.9µM
CN(C(=O)c1nc(-c2cccc(F)c2)n2c1CCCCC2)c1ccccc1F	none (no result: RGS12 GoLoco inh)
Cc1ccc(C)c(OCCn2c(C3CC(=O)N(Cc4ccc(F)cc4)C3)nc3ccccc32)c1 (stereo not drawn)	none (no result: RGS12 GoLoco inh)
Cn1c2c(c(=O)n(C)c1=O)[C@@]1(C(=O)Nc3ccccc31)C(C#N)=C(N)O2	Tau FP inhib inconclusive, Tau ThT inhib 14µM (no result: RGS12 GoLoco inh)
CCn1nnnc1SCC(=O)NNC(=O)C1CCCCC1	none
O=C(CSc1ncc2c(n1)-c1ccccc1N(Cc1ccc(F)cc1)S2(=O)=O)NCCc1ccccc1	Tau FP inhib inconclusive (no result: RGS12 GoLoco inh)
Cc1ccc(S(=O)(=O)Nn2c(O)c(C=C3N=c4ccccc4=N3)sc2=S)cc1	Tau fluor counter inconclusive, Tau ThT inhib 11µM
COc1ccccc1NC(=O)N1CCN(c2cc(-c3ccccc3)nc3ncnn23)CC1	none
COc1ccc(N=Cc2c(O)cc(C)oc2=O)cc1	none
COc1ccc(NC(=O)/C(C#N)=C\c2ccc(N3CCOCC3)o2)cc1	Tau fluor counter inconclusive, Tau ThT inhib 12.6µM
COc1cccc(OCCNc2cc(N3CCOCC3)ccc2[N+](=O)[O-])c1	Tau fluor counter inconclusive, Tau ThT inhib 11µM
CN(C)c1ccc(Nc2nc3ccccc3n3nnnc23)cc1	Tau fluor counter 11µM[quencher], Tau ThT inhib 7.9µM (no result: RGS12 GoLoco inh)
COc1ccc(/C=C2\SC(=S)N(NC(=O)c3ccncc3)C2=O)cc1OC	Tau ThT inhib inconclusive
Cc1ccc(NC(=O)NCC2CCN(Cc3cccc(Cl)c3)CC2)cc1Cl	Tau FP inhib 28µM, Tau fluor counter inconclusive
CCOC(=O)c1c(C)oc2c1c(C(c1ccncc1)N1CCOCC1)c(O)c1ccccc12 (stereo not drawn)	Tau fluor counter inconclusive, Tau ThT inhib 14.1µM
CCc1nn2c(=O)cc(COc3ccc(/C=C4\C(=N)N5N=C(C)SC5=NC4=O)cc3)nc2s1	Tau ThT inhib 12.6µM
O=C(Nc1ccc2nc(-c3ccco3)c(-c3ccco3)nc2c1)NC1CC1	Tau FP inhib inconclusive, Tau fluor counter 13µM[quencher], Tau ThT inhib 7.1µM, TexasRed fluor 35µM[quencher]
O=C(Oc1ccccc1F)c1nc(SCc2ccc(F)cc2)ncc1Cl	Tau ThT inhib 20µM (no result: RGS12 GoLoco inh)
COc1cc(-c2nc(SCC(=O)Nc3ccc(C)cc3)c(-c3ccc(F)cc3)[nH]2)cc(OC)c1OC	Tau fluor counter 4.47µM[quencher] (no result: RGS12 GoLoco inh)
O=C(N/N=C/c1ccc(O)c(O)c1O)/C(=C/c1ccc([N+](=O)[O-])cc1)NC(=O)c1ccccc1	Tau FP inhib 8.9µM, Tau fluor counter inconclusive, Tau ThT inhib 3.5µM
CC(C)C[C@H](N)CSSC[C@@H](N)CC(C)C	Tau FP inhib inconclusive, Tau ThT inhib 5µM
O=C1OCc2ccc(NC(=O)C3CCCCC3)cc21	none
